This passage reports outcome and AC50 results from PubChem BioAssay (EPA / NIEHS).

Read-out in assay [1]: Urokinase-type plasminogen activator receptor (uPAR), PLAUR (gene 5329)
The assay can be described thus: BSK_4H_uPAR: BioMAP Diversity Plus: 4H Assay for Urokinase-type plasminogen activator receptor (uPAR) Biomarker Activity (AID 2283030). The following applies: primary human endothelial cells (HUVEC); actives raise or lower the signal. The method, boiled down: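 Chemicals are dosed onto human vascular endothelial primary cells (umbilical vein). After 24 h, uPAR is read by ELISA. Gain or loss of signal is fitted relative to DMSO.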

Read-out in assay [2]: Vascular endothelial growth factor receptor 2 (Homo sapiens) (UniProt P35968)
The assay can be described thus: BSK_4H_VEGFRII: BioMAP Diversity Plus: 4H Assay for Vascular endothelial growth factor receptor 2 (VEGFR2) Biomarker Activity (AID 2283031).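 For AC50: cell-surface VEGFR2 protein level quantified by ELISA.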 The note with it: primary human endothelial cells (HUVEC); actives raise or lower the signal. The method, boiled down:
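VEGFRII levels on human vascular endothelial primary cells were determined by ELISA at 24 hours post-dosing, with gain- or loss-of-signal fitted against DMSO controls.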

Read-out in assay [3]: Human Leukocyte Antigen - DR isotype (HLADR), HLA-DRA (gene 3122)
The assay can be described thus: BSK_BE3C_HLADR: BioMAP Diversity Plus: BE3C Assay for Human Leukocyte Antigen - DR isotype (HLADR) Biomarker Activity (AID 2283032). The following applies: primary human bronchial epithelial cells; actives raise or lower the signal. The method, boiled down:
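Chemicals are dosed onto BE3C bronchial epithelial cultures of human origin and left 24 h. HLA-DR is then measured by ELISA, and the endpoint is fitted in both directions using DMSO as the activity baseline.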

Read-out in assay [4]: Vascular cell adhesion molecule 1 (VCAM1), VCAM1 (gene 7412)
The assay can be described thus: BSK_4H_VCAM1: BioMAP Diversity Plus: 4H Assay for Vascular cell adhesion molecule 1 (VCAM1) Biomarker Activity (AID 2283033).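 For outcome: cell-surface VCAM-1 protein measured by ELISA.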 The following applies: primary human endothelial cells (HUVEC); actives raise or lower the signal. The method, boiled down: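 Chemicals are added to primary human umbilical vein endothelial cells. After 24 h, VCAM-1 levels are measured by ELISA. Values come from bidirectional fitting referenced to DMSO.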

Read-out in assay [5]: Interferon-gamma inducible Protein 10 (IP10), CXCL10 (gene 3627)
The assay can be described thus: BSK_BE3C_IP10: BioMAP Diversity Plus: BE3C Assay for Interferon-gamma inducible Protein 10 (IP10) Biomarker Activity (AID 2283034). The following applies: primary human bronchial epithelial cells; actives raise or lower the signal. The method, boiled down:
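IP-10 quantified by ELISA serves as the endpoint. Cells: primary human bronchial epithelium, read 24 h after compound addition. Activity is derived by bidirectional fitting with DMSO as negative control.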

Read-out in assay [6]: Monokine induced gamma interferon (MIG), CXCL9 (gene 4283)
The assay can be described thus: BSK_BE3C_MIG: BioMAP Diversity Plus: BE3C Assay for Monokine induced gamma interferon (MIG) Biomarker Activity (AID 2283035).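 Note: MIG protein measured by ELISA in BE3C cultures after 24 h of dosing.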 The following applies: primary human bronchial epithelial cells; actives raise or lower the signal. The method, boiled down: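 hu bronchial epithelial 1° cells, 24 h cpd; MIG by ELISA; bidirectional fit, DMSO = baseline.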

Read-out in assay [7]: urokinase plasminogen activator (uPA), PLAU (gene 5328)
The assay can be described thus: BSK_BE3C_uPA: BioMAP Diversity Plus: BE3C Assay for urokinase plasminogen activator (uPA) Biomarker Activity (AID 2283038).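 Note: uPA protein level quantified by ELISA in cell cultures; uPA read one day after compound addition.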 The following applies: primary human bronchial epithelial cells; actives raise or lower the signal. The method, boiled down: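 Measured by ELISA: uPA from human primary bronchial epithelial cells 24 h after chemical treatment. Values derive from bidirectional curve fitting with DMSO serving as negative control. Total protein by SRB staining in parallel wells flagged overt cytotoxicity.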

Read-out in assay [8]: Urokinase-type plasminogen activator receptor (uPAR), PLAUR (gene 5329)
The assay can be described thus: BSK_BE3C_uPAR: BioMAP Diversity Plus: BE3C Assay for Urokinase-type plasminogen activator receptor (uPAR) Biomarker Activity (AID 2283039).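 Note: uPAR protein level measured by ELISA on the cells; cells exposed to compound for one day before measurement.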 The following applies: primary human bronchial epithelial cells; actives raise or lower the signal. The method, boiled down: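 Steps: dose human primary bronchial epithelial cells, incubate 24 h, measure uPAR by ELISA, then fit gain- or loss-of-signal response bidirectionally relative to DMSO.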

Read-out in assay [9]: Interleukin-6 (IL6), IL6 (gene 3569)
The assay can be described thus: BSK_CASM3C_IL6: BioMAP Diversity Plus: CASM3C Assay for Interleukin-6 (IL6) Biomarker Activity for (AID 2283040). The note with it: primary human coronary artery smooth muscle cells; actives raise or lower the signal.

Read-out in assay [10]: Tissue plasminogen activator (tPA), PLAT (gene 5327)
The assay can be described thus: BSK_BE3C_tPA: BioMAP Diversity Plus: BE3C Assay for Tissue plasminogen activator (tPA) Biomarker Activity (AID 2283041).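 For outcome: tPA level quantified by ELISA one day after compound addition.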 The following applies: primary human bronchial epithelial cells; actives raise or lower the signal. The method, boiled down:
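Gain- or loss-of-signal in tPA, measured by ELISA, derived by bidirectional fitting against DMSO. Cells: human primary bronchial epithelial; read at 24 h after chemical dosing.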

Read-out in assay [11]: Interleukin-8 (IL8), CXCL8 (gene 3576)
The assay can be described thus: BSK_CASM3C_IL8: BioMAP Diversity Plus: CASM3C Assay for Interleukin-8 (IL8) Biomarker Activity (AID 2283042).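 Note: IL-8 protein level quantified by ELISA.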 The following applies: primary human coronary artery smooth muscle cells; actives raise or lower the signal.

Read-out in assay [12]: Human Leukocyte Antigen - DR isotype (HLADR), HLA-DRA (gene 3122)
The assay can be described thus: BSK_CASM3C_HLADR: BioMAP Diversity Plus: CASM3C Assay for Human Leukocyte Antigen - DR isotype (HLADR) Biomarker Activity (AID 2283043).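 Note: cell-surface HLA-DR protein level quantified by ELISA.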 The note with it: primary human coronary artery smooth muscle cells; actives raise or lower the signal.

Read-out in assay [13]: Macrophage colony-stimulating factor (MCSF), CSF1 (gene 1435)
The assay can be described thus: BSK_CASM3C_MCSF: BioMAP Diversity Plus: CASM3C Assay for Macrophage colony-stimulating factor (MCSF) Biomarker Activity (AID 2283044).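 Note: M-CSF protein amount quantified by ELISA after 24 h exposure.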 The note with it: primary human coronary artery smooth muscle cells; actives raise or lower the signal.

Read-out in assay [14]: Low-density lipoprotein receptor (LDLR), LDLR (gene 3949)
The assay can be described thus: BSK_CASM3C_LDLR: BioMAP Diversity Plus: CASM3C Assay for Low-density lipoprotein receptor (LDLR) Biomarker Activity (AID 2283045).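 Note: LDLR protein level on the cell surface quantified by ELISA.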 The following applies: primary human coronary artery smooth muscle cells; actives raise or lower the signal.

Read-out in assay [15]: Monocyte Chemoattractant Protein-1 (MCP1), CCL2 (gene 6347)
The assay can be described thus: BSK_CASM3C_MCP1: BioMAP Diversity Plus: CASM3C Assay for Monocyte Chemoattractant Protein-1 (MCP1) Biomarker Activity (AID 2283046).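 Note: MCP-1 level quantified by ELISA 24 h after dosing.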 The following applies: primary human coronary artery smooth muscle cells; actives raise or lower the signal.

A short description of assay [16]: BSK_CASM3C_Proliferation: Cell Proliferation Assessment in the BioMAP Diversity Plus: CASM3C Assay (AID 2283047).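 Note: sulforhodamine B total protein stain as relative cell number at 560 nm; sub-confluent cells exposed 48 h before staining; fitted both ways against DMSO so gain or loss of cell number.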 The following applies: primary human coronary artery smooth muscle cells.
Read-out in assay [17]: Monokine induced gamma interferon (MIG), CXCL9 (gene 4283)
The assay can be described thus: BSK_CASM3C_MIG: BioMAP Diversity Plus: CASM3C Assay for Monokine induced gamma interferon (MIG) Biomarker Activity (AID 2283048).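 Note: MIG protein level measured by ELISA.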 The following applies: primary human coronary artery smooth muscle cells; actives raise or lower the signal.

Read-out in assay [18]: serum amyloid A (SAA), SAA1 (gene 6288)
The assay can be described thus: BSK_CASM3C_SAA: BioMAP Diversity Plus: CASM3C Assay for serum amyloid A (SAA) Biomarker Activity (AID 2283049).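 Note: SAA protein level quantified by ELISA.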 The note with it: primary human coronary artery smooth muscle cells; actives raise or lower the signal.

Read-out in assay [19]: Transforming growth factor beta 1 (TGFb1), TGFB1 (gene 7040)
The assay can be described thus: BSK_BE3C_TGFb1: BioMAP Diversity Plus: BE3C Assay for Transforming growth factor beta 1 (TGFb1) Biomarker Activity (AID 2283036;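 note: TGF-b1 protein level measured by ELISA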). The following applies: primary human bronchial epithelial cells; actives raise or lower the signal. The method, boiled down:
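Bronchial epithelial primary cells are treated with test chemical, then TGF-b1 is quantified by ELISA after 24 hours. Values derive from bidirectional fitting against DMSO, with cytotoxicity checked by SRB staining in parallel cultures.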

A structure can be active in one record and inactive in another. Activity calls are given as the source filed them. Rule for the calls: active = hit-call score of the fitted dose curve at least 0.9, where 1 is the maximum; inactive = score below 0.9.

`OCC(F)(OC(F)(F)C(F)(OC(F)(F)C(F)(F)C(F)(F)F)C(F)(F)F)C(F)(F)F` (configuration not stated): the outcome in assay [1], in [2], in assay [3], in [4], in assay [5] and in assay [6] was inactive. The outcome in assay [7], in assay [8], in assay [9], in [10], in assay [11] and in assay [12] was inactive. Moreover, the result in [13], in assay [14], in assay [15], in [16], in assay [17] and in assay [18] was inactive. The AC50 (as a rule, the midpoint of the concentration-response curve, whichever way the signal moves) in assay [3] is 5.06 µM (active); in assay [4], 2.41 µM (active); in assay [5] it was 4.78 µM (active).

Turning to `NC(=O)c1c(Cl)cccc1Cl`, the result in assay [1], in [2], in assay [3], in assay [4], in assay [5] and in assay [6] was inactive. For the same molecule, the outcome in assay [19], in assay [7], in assay [8], in [9], in assay [10] and in assay [11] was inactive. Further, the result in assay [12], in assay [13], in assay [14], in assay [15], in assay [16] and in assay [17] was inactive. Besides, in [18], the result was inactive.

Consider `C[C@]12CC[C@@H]3c4ccc(O)cc4CC[C@H]3[C@@H]1CC[C@@H]2O`, for which the AC50 is 8.9 µM (active) in assay [1], 3.24 µM (active) in [13], 13.4 µM (active) in assay [16] and 12.2 µM (active) in assay [17]. For the same molecule, the result in assay [2], in assay [3], in assay [4], in assay [5], in assay [6] and in [19] was inactive. The outcome in assay [7], in assay [8], in assay [9], in [10], in assay [11] and in [12] was inactive. Moreover, the result in [14], in [15] and in [18] was inactive.

Regarding `CCCCOCCOCCO`, the outcome in assay [1], in [2], in [3], in [4], in assay [5] and in assay [6] was inactive. For the same molecule, the outcome in [19], in assay [7], in [8], in assay [9], in assay [10] and in [11] was inactive. Moreover, the outcome in assay [12], in [13], in [14], in assay [15], in assay [16] and in assay [17] was inactive. The result in [18] was inactive.

For `CC(=O)OC(C)(C)C1CC=C(C)CC1` (configuration not stated), the half-maximal activity concentration (AC50) in assay [1] is 30.8 µM (active); in assay [2], 31.6 µM (active); in [3] it was 35.4 µM (active); in assay [4], 35 µM (active); in assay [5], 31.5 µM (active); in assay [10], 27.7 µM (active). For the same molecule, the half-maximal activity concentration (AC50) in [12] was 31.5 µM (active); in [13], 35.3 µM (active); in [15] it was 32.6 µM (active); in [16], 29.6 µM (active). Further, the result in assay [6], in assay [19], in assay [7], in [8], in [9] and in [11] was inactive. In addition, the result in assay [14], in assay [17] and in assay [18] was inactive.
